Measurements published in PubChem BioAssay (NCI).
Compounds without any hit were thinned out: in the full panel of roughly 83,000, 20% have a hit.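 Growth was measured after 48 h exposure to one concentration of compound in 96-well plates. Values under 10 count as active.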 The source made the active and inactive calls.

Legend:
Assay in all cases: NCI-60 one-dose screen, 48 h (100 = growth as untreated, 0 = no growth, -100 = all killed)
Conditions in all cases: 10 µM unless noted
[1] = tested on: DU-145 prostate
[2] = tested on: MALME-3M melanoma
[3] = tested on: MDA-MB-231 breast
[4] = tested on: RXF 393 renal
[5] = tested on: SF-268 CNS
[6] = tested on: SF-295 CNS
[7] = tested on: SF-539 CNS
[8] = tested on: UACC-257 melanoma
[9] = tested on: M14 melanoma

Measured: growth

COc1cc2ncnc(Oc3ccc(NC(=O)Nc4ccc(C5(C#N)CCCC5)cc4)c4ccccc34)c2cc1OC
inactive: [1] 57.7% | [2] 31.3% | [3] 43.6% | [4] 14.9% | [5] 27% | [6] 13.7% | [7] 64.7% | [8] 94.8% | [9] 47.3%

O=C(Cn1c2ccccc2c2ccncc21)N/N=C\c1ccc2ccccc2c1
inactive: [5] 41.6% | [6] 28.7% | [7] 27.6% | [8] 59.7% | [9] 30.9%
active: [1] 9.11% | [2] 3.45% | [3] 5.36% | [4] 1.74%

Nc1nc(Cl)c2c(C(F)(F)F)cn(CC3CCNCC3)c2n1
inactive: [1] 109% | [2] 101% | [3] 54.2% | [4] 52.9% | [5] 96.2% | [6] 105% | [7] 107% | [8] 83.8% | [9] 57.3%

O=C(c1ccccc1)[C@H]1[C@@H]2CCCN2[C@]2(C(=O)Nc3ccc(F)cc32)[C@]12C(=O)Nc1ccccc12
inactive: [1] 94% | [2] 125% | [3] 75.5% | [4] 81.9% | [5] 90.2% | [6] 97.6% | [7] 90.1% | [8] 83.3% | [9] 85.2%

CC(C)(C)C(=O)/C=c1/[nH]c(=O)/c(=C/c2ccccc2O)s1
inactive: [1] 78.6% | [2] 66.4% | [3] 58.1% | [4] 62.7% | [5] 61% | [6] 60.6% | [7] 60.1% | [8] 82.1% | [9] 30.4%

CN(C)c1ccc2cc(-c3nc4ccccc4s3)c(N)nc2c1
inactive: [1] 40.8% | [2] 83.4% | [3] 70.7% | [4] 83.5% | [5] 58.7% | [6] 22.3% | [7] 34% | [8] 93.9% | [9] 50.9%

O=C(Nc1ccc(F)cc1)Nc1ccc(Cl)c([N+](=O)[O-])c1
active: [6] 8.17%
inactive: [1] 18.9% | [2] 27.4% | [3] 40% | [4] 51.1% | [5] 32.7% | [7] 36.2% | [8] 34.9% | [9] 24%

CC(C)(C)OC(=O)N1CC(Cn2cc(C(F)(F)F)c3c(Cl)ncnc32)C1
active: [1] -100% | [3] 0.765% | [4] -63.7% | [5] -86.9% | [8] -37.9% | [9] -87.4%
inactive: [2] 80.6% | [6] 30.4% | [7] 79.9%

C=C1C(=O)O[C@H]2[C@H]1CC/C(COC(=O)c1ccc3ccccc3c1)=C\CC[C@@]1(C)O[C@@H]21
inactive: [6] 43.1%
active: [1] -81.1% | [2] -75.8% | [3] -62.3% | [4] -91% | [5] -41% | [7] -94.9% | [8] -24.6% | [9] -58.8%

c1coc(CSc2ncnc3nc[nH]c23)c1
inactive: [1] 108% | [2] 125% | [3] 115% | [4] 91.1% | [5] 101% | [6] 142% | [7] 91.6% | [8] 97.3% | [9] 101%

C=C1C(=O)O[C@H]2[C@H]1CC/C(COC(=O)c1ccccc1)=C\CC[C@@]1(C)O[C@@H]21
inactive: [5] 41% | [6] 60.8% | [8] 30%
active: [1] 6.11% | [2] -65% | [3] -37.1% | [4] -84% | [7] -65.5% | [9] -31.9%

CCc1c2cc(Cl)ccc2n2cc(Cc3ccccc3)[nH]c(=O)c12
inactive: [1] 104% | [2] 85.3% | [3] 97.4% | [4] 116% | [5] 95.4% | [6] 98.1% | [7] 103% | [8] 104% | [9] 99.9%

Cc1cn(-c2nc3c(c(NCc4ccccc4)n2)COCC3)c2cccc(C(N)=O)c12
inactive: [1] 87.6% [0.5 µM] | [2] 82.9% [0.5 µM] | [3] 58.5% [0.5 µM] | [4] 43.6% [0.5 µM] | [5] 76.9% [0.5 µM] | [6] 36.1% [0.5 µM] | [7] 84.6% [0.5 µM] | [8] 68.1% [0.5 µM] | [9] 55.2% [0.5 µM]

CCCc1nn2c(CCC(=O)c3nc4ccc([N+](=O)[O-])cc4[nH]3)nnc2s1
inactive: [1] 108% | [2] 105% | [3] 95.9% | [4] 114% | [5] 100% | [6] 104% | [7] 103% | [8] 113% | [9] 99.6%

N#CC1=C(N)Oc2c(ccc3ccccc23)C1c1cc(=O)oc2ccc(Cl)cc12 (stereo unspecified)
active: [4] 7.4% | [7] 3.16% | [9] 3.47%
inactive: [1] 19.4% | [2] 77.8% | [3] 50% | [5] 56.1% | [6] 14.1% | [8] 73.5%

CCCCCn1ncc(-c2c(O)c(O)cc3c(O)c(-c4c(C)cc5c(-c6cnn(CCCCC)n6)c(O)c(O)cc5c4O)c(C)cc23)n1
active: [4] -4.68% | [5] 5.18% | [7] 3.31% | [9] -20.8%
inactive: [1] 22.9% | [2] 27% | [3] 32.9% | [6] 10% | [8] 16.2%

COc1cc2ncnc(Oc3ccc(NC(=O)Nc4ccc(CN5CCOCC5)c(C(F)(F)F)c4)c4ccccc34)c2cc1OC
inactive: [1] 32.6% | [3] 51.2% | [4] 20.8% | [5] 23.3% | [6] 40.6% | [7] 55.4% | [8] 21.1% | [9] 20.4%
active: [2] -11.1%

Fc1cccc(F)c1C#Cc1ccc2cccnc2c1
inactive: [1] 96.5% | [2] 90.3% | [3] 78% | [4] 101% | [5] 88.6% | [6] 101% | [7] 102% | [8] 88.2% | [9] 95.7%

CCn1cc(/C=C2\Oc3cc(OCC#N)ccc3C2=O)c2cc(OC)ccc21
active: [4] -11.3% | [7] 3.56%
inactive: [1] 20.4% | [2] 93.4% | [3] 45.2% | [5] 55.9% | [6] 16.7% | [8] 65.1% | [9] 22.8%
